Measurements published in PubChem BioAssay AID1508600 (Functional Genomics Laboratory (NCATS/FGL), 2020).
In all, about 53,000 sequences went through this assay and about 3,700 (7%) were called active. This is one part of a sample in which actives are shown more often than they occur.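 Rule for the calls: active = gene knockdowns whose robust z-score for IL-1 alpha signal is at least 2 or at most -2, so actives lie on both sides; inactive = the rest.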

experiment: Components of the Cytosolic LPS Sensing Pathway: Gene Identification via Genome-wide siRNA Screen; conditions: RAW264.7 macrophages, IL-1a HTRF, actives lie on both sides, screened at 100 nM (by protocol), cells primed 5 h with Pam3CSK4 first
Description: Non-canonical inflammasome activation by cytosolic LPS is a critical component of the host response to Gram-negative bacterial infection, however we lack a comprehensive understanding of the cellular processes that control this pathway. Here we describe a genome-wide siRNA screen to identify genes regulating the mouse macrophage IL-1 alpha response to cytosolic LPS.
RAW264.7 cells were maintained in complete DMEM media, comprising DMEM with 4.5 g/L glucose, 10% FBS (Gemini Bio-Products, West Sacramento, CA), 2 mM Glutamine (Lonza) and 20 mM HEPES (Lonza), hereafter complete DMEM.
The RNAi screen was conducted in 384-well format using the Ambion Silencer Mouse Genome siRNA Library (#4391425), which consists of three unique, nonoverlapping, nonpooled siRNAs for each of 17,000 gene targets. siRNA reagents ([…]) were stamped into 384-well white flat-bottom microplates (Corning, 3570) using a Velocity11 VPrep liquid handling system (Agilent) integrated into a BioCel robotic platform (Agilent) in columns 1-22, leaving columns 23-24 empty for negative (Ambion, Negative control #1) and positive (mouse Casp4) controls, respectively. The median value of each plate's negative control column was used to normalize sample wells, and the positive control was used to assess transfection efficiency and assay performance.
Lipofectamine RNAiMAX Transfection Reagent ([…]; Invitrogen) was added in […] serum-free, antibiotic-free media to plate wells using a Thermo Scientific Matrix WellMate and Microplate Stacker. Plates were incubated for 45 min at room temperature to allow for the sufficient formation of siRNA-lipid complexes. Cells were seeded at a density of 1x10^4 cells per well in 20 microL media containing 20% (vol/vol) FBS without antibiotics. The final concentration of siRNA in each well was 100 nM. Cells were cultured for 48h at 37 degrees C in 5% CO2 before addition of […] of TLR ligand Pam3CSK4 for 5 hours. The medium was then removed, replaced with […] growth media and cell were transfected with […] of LipidA and TransIT-TKO (Mirus) for 24 hour. At the end of the LipidA treatment, […] of supernatant was transferred to a 384 Greiner Bio-one non-binding low volume plate and […] of IL-1a HTRF reagent (Cisbio, 62MIL1APEH) was added and incubated at room temperature overnight. The plates were read on an EnVision plate reader (PerkinElmer). Cell viability was measured by adding 20ul Cell Titer Glo to the original plate and running a luminescence read on the EnVision. The quantified IL-1a signal for each siRNA gene-targeted well was divided by the median of the negative control wells and multiplied by 100 to achieve a negative control normalized value for each well/siRNA. This normalized value was then used to generate a robust z-score by first taking the log of each value and then by subtracting the median and dividing by the […].

Sequence	z-score
GCUUACUGUCCCUUAAGUUTT against Msantd1	2.45 (active)
GGCCAUCAGAGUCAACUGUTT against Immt	-0.285 (inactive)
GGAUGACAAAAAUUUCAAGTT against St14	-0.283 (inactive)
GUUCUAGGCCUCCUGAAGCTT against Dohh	-0.808 (inactive)
GGUAACUGGGAAUUGUGUUTT against Vti1a	0.812 (inactive)
GCCUUAUCCUGAGAAUGGCTT against Lrrc47	-0.61 (inactive)
GGCUGAGAACAUCAAAAAATT against Folh1	0.816 (inactive)
GCUCACCCAACAAUAUCCATT against Slc17a8	-0.881 (inactive)
GGAGACAGUGGUAUUUUGATT against Birc5	0.468 (inactive)
GAGCAUCCGCUACUUGGUATT against Nmnat1	0.0484 (inactive)
GGCACAGACCUCACAGUUATT against Olfr64	0.534 (inactive)
CCUUACAUGUUGACUACCCTT against Rnase13	0.403 (inactive)
GCUAACCAGUGAUCCUACATT against Olfr846	0.471 (inactive)
GGUCUUUUCUAUUAUGGGATT against Strc	1.22 (inactive)
GGUCUAUCCCAUCAUGCCUTT against Clcnka	0.583 (inactive)
CGGGAAGUAGUGCAACACCTT against Taldo1	-0.902 (inactive)
GGAAGGAUAUUGGUUACCATT against Zmynd11	-2.28 (active)
CCCAGCUCAGGUUUCUAUGTT against Dact2	0.0333 (inactive)
GGACAACACCCUGAUGAUATT against Vmn1r208	-1.07 (inactive)
GCUCACAACAUGAGAGUCATT against Atp6v0e	-0.539 (inactive)
GCUUUCAAGUGGUUAUGAATT against Nsun6	0.0136 (inactive)
GGAAAGAAGAAAUGAGAAGTT against Gm9871	-1.57 (inactive)
GGAUCUCCUUUUUUUUCAATT against Gabrr1	0.0887 (inactive)
GGAGAGAGAUGCCCAAAUCTT against Zfp507	-0.362 (inactive)
GGCUGGAGCCUCAAAUAUCTT against Rapsn	-0.574 (inactive)
GGGUUGAUUGACGAAGCCATT against Fga	-1.75 (inactive)
GGAUCUGAAGCUGAUUACATT against Clca2	2.47 (active)

Sequence	z-score
CAGGAAAUUAGCGAUGUGGTT against Abl2	0.206 (inactive)
GCUAUUGCUCGCAUCAAUGTT against Prps1l1	0.989 (inactive)
CGUAUUGUUUCCUAGCACATT against Arhgef38	2.08 (active)
CCCAAAUCCUACGAAGCCUTT against Tanc1	-1.9 (inactive)
GCCAACUCGAACAUUUUGATT against Zfp280b	0.567 (inactive)
GGAGAAACGAAAAGACUCUTT against Brpf1	-2.25 (active)
GGACCCUUAGGAAAUGUGCTT against S100a10	-1.13 (inactive)
GGCAGUCAUUACCUAUCAGTT against Atp7b	-0.271 (inactive)
GGCCUUAGGAAAAAAAAAGTT against Bad	0.956 (inactive)
GGAGCACUUUGUAUGGAACTT against Ube2q2	2.97 (active)
GGCUACAUGAGAAGCACAGTT against Disc1	1.64 (inactive)
GCCUUAAGAGAUGUAUUUCTT against Vmn1r33	-0.042 (inactive)
GGAACGUAUACCUAUACCCTT against Huwe1	-0.263 (inactive)
GCAAAAGCGGGUCAAAAAATT against Lrrc72	2.27 (active)
GCCUGUCAUGGUUAUGACCTT against Shbg	-0.803 (inactive)
GCAGUGUAAUGUGGCCUACTT against Rorc	0.682 (inactive)
GGUUCUGGAGAACAGAGUCTT against 4930483J18Rik	-0.44 (inactive)
CCUAAGAUGAUCGUAGGCUTT against Olfr1221	-0.643 (inactive)
GGCACGAGCUCUCAUCUUUTT against Slc27a4	-0.752 (inactive)
GGACCUCCUCCCAAAGAUATT against Snrpb	-2.83 (active)
CCUGUGAAUUCAUCGUUCATT against Vps26c	2.34 (active)
GCAUGUCGUCUGAGAAAGUTT against Pgr	-0.748 (inactive)
GGAUCACCCAUACAGGAACTT against Pla2g2f	-2.1 (active)
GGAAAUUAGUGCUGGGCGUTT against Erbb3	0.424 (inactive)
GGACUAGUGUGAAAAAGGATT against Nsd1	-2.87 (active)
CCUUAGCAAUGGGAUUGAUTT against Rasl12	0.448 (inactive)
GCUGGAAACCCGUAUACUATT against Krt23	2.16 (active)
